Inconclusive results are not listed. Activity calls are given as the source filed them. Calls come from the whole dose curve; as a rule, active = well fitted inhibition curve with a large enough effect; inconclusive = small, poorly fitted or top-dose-only effect; inactive = flat fitted curve, though single readings scatter.
% is set by controls: 0 for no effect and ±100 for the full control effect; potency is the fitted concentration of half-maximal effect.

The assay concerns HEK293. Briefly: Cytotoxic Profiling of Annotated Libraries Using Quantitative High-Throughput Screening (AID 1296008). Note: nearly all actives have a fitted effect of over 60% in size. Conditions: Five cell lines viability, CellTiter-Glo ATP luminescence, 48-72 h; max response: hits give low values. The text has this: Cell-based phenotypic screening is a commonly used approach to discover biological pathways, novel drug targets, chemical probes and high-quality hit-to-lead molecules. Many hits identified from high-throughput screening campaign are ruled out through a series of follow-up potency, selectivity/specificity, and cytotoxicity assays. Prioritization of molecules with little or no cytotoxicity for a more in-depth downstream evaluation influence the future direction of projects, so cytotoxicity profiling of the screening libraries at early stage is essential for increasing the likelihood of candidate success. […] For the annotated library, we also examined the primary targets and mechanistic pathways regularly associated with cell death. To our knowledge, this is the first study to use high-throughput screening to profile large libraries for cytotoxicity assessment in both normal and cancer cell lines. In summary, the results generated here constitutes a valuable resource for the scientific community and provides insight on identifying cytotoxic compounds with particular mechanisms of action, and prioritizing compounds with suitable cytotoxicity profile for further evaluation.
A pintool (Kalypsys) was used to transfer 23 nL of compound solution to the 1536-well assay plates. After 48 or 72 hr incubation at 37 degree Celsius, 5% CO2 and 95% humidity, 2.5 uL of CellTiter-Glo (Promega) was dispensed into each well using a dispenser (Aspect Automation, St. Paul, MN) with solenoid valves (Lee Valves, Westbrook CT). Plates were left at room temperature for 10 min before imaging the ATP-coupled luminescence using a ViewLux microplate imager (PerkinElmer, Waltham, MA).
For orientation: ATP-based viability assays read luminescence as a measure of living cells.
As for `OC(O)C(Cl)(Cl)Cl`, the max response was -2.43% (inactive).

As for `C[N+]1(CCC(C(N)=O)(c2ccccc2)c2ccccc2)CCCCC1`, the compound was called inactive. For `CNC(C)Cc1ccc2c(c1)OCO2` (stereo not given), the max response is -3.37% (inactive). Turning to `COP(=S)(OC)Oc1ccc(S(N)(=O)=O)cc1`, the max response was -8.17% (inactive). Regarding `COc1ccc2c3c1O[C@H]1[C@@H](O)C=C[C@H]4[C@@H](C2)N(C)CC[C@@]341`, the Potency is 33.7 µM (active). As for `C[N+](C)(C)CCOC(=O)C(O)(c1ccccc1)c1ccccc1`, the max response is -0.686% (inactive). `CCN(Cc1ccc(Cl)nc1)/C(=C/[N+](=O)[O-])NC`: the outcome was inactive. Turning to `O=C(O)Cc1ccccc1`, the max response was -7.97% (inactive).

`CN(C)C(=S)SSC(=S)N(C)C`: the Potency was 0.944 µM (active). For the compound `CC#C[C@]1(O)CC[C@H]2[C@@H]3C[C@H](C)C4=CC(=O)CC[C@]4(C)[C@H]3CC[C@@]21C`, the Potency was 23.7 µM (active). With `Nc1ccccc1C(=O)OCC(O)CO` (stereo not given), the compound was called inactive. Consider `Oc1c(Br)cc(Br)cc1Br`, for which the max response is 2.8% (inactive). `CCC1(c2cccc(O)c2)CCCCN(C)C1` (stereo not given): the max response is -2.39% (inactive). `C1CN2CCC1CC2`: the max response was 1.2% (inactive). Turning to `CN1[C@@H]2CC[C@H]1CC(OC(=O)c1cc(Cl)cc(Cl)c1)C2` (stereo not given in full), the Potency is 26.6 µM (active). As to `CC(C)NCC(O)c1ccc(N)c(C#N)c1` (stereo not given), the compound was classed as inactive. On to `CCOC(=O)C1(c2ccccc2)CCN(CCc2ccc(N)cc2)CC1`, for which the max response is -24.8% (inactive). Consider `O=C(CCCCl)c1ccc(F)cc1`, for which the call was inactive. Turning to `CC(C)C(Br)C(=O)NC(N)=O` (stereo not given), the max response was 2.09% (inactive). Take `COc1cc(C[C@@H](C)N)c(OC)cc1C`: the max response is -43.2% (inactive).

Regarding `CCOC(=O)c1cncn1C(C)c1ccccc1` (stereo not given), the compound was called inactive and the max response is -6.12% (inactive). `CCOC(=O)c1ncn2c1CN(C)C(=O)c1c(I)cccc1-2`: the max response was -11.8% (inactive). For `CNC(C)Cc1ccccc1OC` (stereo not given), the max response is -10.8% (inactive).

As to `O=C1CN2CCOC2(c2ccccc2Cl)c2cc(Cl)ccc2N1` (stereo not given), the max response was -3.36% (inactive).

Turning to `CCCC(C)C1(CC)C(=O)N=C(S)NC1=O` (stereo not given), the outcome was inactive. For `CN(C)C(=O)Oc1cc(OC(=O)N(C)C)cc(C(O)CNC(C)(C)C)c1` (stereo not given), the max response was -17.2% (inactive). Same read-out and setting: under `CN(C)CCc1c[nH]c2ccc(O)cc12` stands -2.05% (inactive); under `CN1C(=O)CN=C(c2ccccc2)c2cc([N+](=O)[O-])ccc21`, -10% (inactive); under `NCc1cccnc1`, -4.51% (inactive). `CN1C[C@@H](NS(=O)(=O)N(C)C)C[C@@H]2c3cccc4c3c(cn4C)C[C@H]21`: the max response was -5.36% (inactive).

`CCOC(=O)NC(C)(C)Cc1ccc(Cl)cc1`: the compound was classed as inactive. Consider `CN(C)CCc1c[nH]c2ccccc12`, for which the max response was -13.9% (inactive). Take `CCOC(=O)C(c1c(O)c2ccccc2oc1=O)c1c(O)c2ccccc2oc1=O`: the call was inactive. Consider `COc1ccc2[nH]cc(CCN(C(C)C)C(C)C)c2c1`, for which the max response was -7.74% (inactive).

Turning to `CCN1CCCC1CNC(=O)C(O)(c1ccccc1)c1ccccc1` (stereo not given), the compound was called inactive. Regarding `C[C@]12CC[C@H]3[C@@H](CCC4=CC(=O)CC[C@@]43C)[C@@H]1CC[C@@H]2C(=O)O`, the max response was -4.71% (inactive).

`Sc1ccccc1Cl`: the max response was -0.79% (inactive). Regarding `COc1cc(CC(C)N)cc2c1OCO2` (stereo not given), the max response is -16.7% (inactive). For the compound `NC(=O)OCCCc1ccccc1`, the max response was 3.07% (inactive).

The values are drawn from PubChem BioAssay (NCATS).
